In the supplement of paper PMC11732987, “Enantioselective OTUD7B fragment discovery through chemoproteomics screening and high-throughput optimisation” (Communications Chemistry, 2025):

Tests used:
Assay in all cases: log2 ratio of Biotin-Ahx-Ub-VS probe labelling (fragment/DMSO); higher = less target engagement (more negative = stronger competition), active = hit call of the paper (q ≤ 0.05, log2 ratio ≤ -1)
Conditions in all cases: compound concentration: 200 uM; treatment time: 3 h
OTUD6B = molecular target: T1, OTUD6B (UniProt Q8N6M0)
T1 sequence (whole entry): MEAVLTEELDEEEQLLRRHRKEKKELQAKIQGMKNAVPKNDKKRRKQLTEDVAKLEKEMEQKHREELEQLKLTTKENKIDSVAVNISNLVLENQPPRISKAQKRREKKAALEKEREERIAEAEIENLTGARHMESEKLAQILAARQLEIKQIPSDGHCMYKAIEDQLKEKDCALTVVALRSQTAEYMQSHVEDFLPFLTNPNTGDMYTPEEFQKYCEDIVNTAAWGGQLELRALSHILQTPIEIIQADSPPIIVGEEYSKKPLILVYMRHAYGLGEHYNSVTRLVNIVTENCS
How it was run: (§1)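 Labelling with Biotin-Ahx-Ub-VS (0.5 µM final, 1 h) followed a 3 h triplicate treatment of HEK293T lysate (495 µg per sample, Tris/CHAPS/IGEPAL buffer with protease inhibitors) with fragment at 200 µM or vehicle. Labelled DUBs were NeutrAvidin-enriched, digested with LysC and trypsin, and run by diaPASEF LC-MS/MS. The values, average log2 fragment/vehicle ratios by unpaired t-test, come from global-median-normalised Spectronaut label-free quantities. Proteins with ≥2 unique peptides were used.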

OTUD7B = molecular target: T2, OTUD7B (UniProt Q6GQQ9)
T2 sequence (whole entry): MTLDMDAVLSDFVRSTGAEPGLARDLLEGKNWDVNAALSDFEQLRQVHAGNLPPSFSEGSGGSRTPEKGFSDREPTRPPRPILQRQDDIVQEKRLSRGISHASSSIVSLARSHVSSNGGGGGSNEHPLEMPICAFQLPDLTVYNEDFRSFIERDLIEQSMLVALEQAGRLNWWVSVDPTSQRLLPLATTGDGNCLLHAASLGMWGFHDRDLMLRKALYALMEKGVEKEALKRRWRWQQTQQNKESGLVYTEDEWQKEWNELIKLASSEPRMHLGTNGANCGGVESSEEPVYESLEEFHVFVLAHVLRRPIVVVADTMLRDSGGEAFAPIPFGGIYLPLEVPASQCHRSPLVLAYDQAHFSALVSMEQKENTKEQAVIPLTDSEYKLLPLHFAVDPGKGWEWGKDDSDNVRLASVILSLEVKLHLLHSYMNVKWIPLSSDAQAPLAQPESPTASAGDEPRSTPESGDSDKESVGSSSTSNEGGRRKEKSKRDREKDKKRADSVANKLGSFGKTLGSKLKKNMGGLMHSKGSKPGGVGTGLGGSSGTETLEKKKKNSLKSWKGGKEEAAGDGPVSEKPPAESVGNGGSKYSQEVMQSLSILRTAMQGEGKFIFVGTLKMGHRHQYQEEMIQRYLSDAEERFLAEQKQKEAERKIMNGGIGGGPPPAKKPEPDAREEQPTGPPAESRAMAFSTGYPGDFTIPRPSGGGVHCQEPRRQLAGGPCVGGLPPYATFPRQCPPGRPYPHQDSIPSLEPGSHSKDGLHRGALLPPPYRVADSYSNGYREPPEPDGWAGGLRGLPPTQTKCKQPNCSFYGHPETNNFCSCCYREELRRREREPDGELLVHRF
How it was run: as §1

PRPF8 = PRPF8 (UniProt Q6P2Q9)
How it was run: as §1

PSMD7 = molecular target: T3, PSMD7 (UniProt P51665)
T3 sequence (whole entry): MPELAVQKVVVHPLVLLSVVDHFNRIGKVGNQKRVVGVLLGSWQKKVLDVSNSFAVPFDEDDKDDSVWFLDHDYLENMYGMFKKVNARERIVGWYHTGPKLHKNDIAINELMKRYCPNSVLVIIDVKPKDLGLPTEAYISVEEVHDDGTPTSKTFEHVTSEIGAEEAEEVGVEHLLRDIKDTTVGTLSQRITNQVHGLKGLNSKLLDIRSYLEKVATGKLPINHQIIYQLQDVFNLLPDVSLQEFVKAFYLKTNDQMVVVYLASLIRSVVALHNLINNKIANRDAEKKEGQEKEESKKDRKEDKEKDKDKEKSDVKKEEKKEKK
How it was run: as §1

UCHL1 = UCHL1 (UniProt P09936)
Sequence of UCHL1 (P09936 whole entry, looked up): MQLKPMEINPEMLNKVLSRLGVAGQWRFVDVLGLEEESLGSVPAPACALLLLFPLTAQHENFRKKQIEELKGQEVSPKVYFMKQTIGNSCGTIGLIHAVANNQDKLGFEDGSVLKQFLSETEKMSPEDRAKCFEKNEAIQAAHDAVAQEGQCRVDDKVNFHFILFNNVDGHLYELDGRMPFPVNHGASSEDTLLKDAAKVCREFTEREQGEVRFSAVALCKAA
How it was run: as §1

UCHL3 = molecular target: T4, UCHL3 (UniProt P15374)
T4 sequence (whole entry): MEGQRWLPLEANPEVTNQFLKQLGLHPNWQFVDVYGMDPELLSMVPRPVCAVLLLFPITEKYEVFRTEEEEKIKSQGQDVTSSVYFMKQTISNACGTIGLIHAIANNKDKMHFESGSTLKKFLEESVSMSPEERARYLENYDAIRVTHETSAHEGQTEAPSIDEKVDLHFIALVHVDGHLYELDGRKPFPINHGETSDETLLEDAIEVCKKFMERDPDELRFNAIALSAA
How it was run: as §1

UCHL5 = molecular target: T5, UCHL5 (UniProt Q9Y5K5)
T5 sequence (whole entry): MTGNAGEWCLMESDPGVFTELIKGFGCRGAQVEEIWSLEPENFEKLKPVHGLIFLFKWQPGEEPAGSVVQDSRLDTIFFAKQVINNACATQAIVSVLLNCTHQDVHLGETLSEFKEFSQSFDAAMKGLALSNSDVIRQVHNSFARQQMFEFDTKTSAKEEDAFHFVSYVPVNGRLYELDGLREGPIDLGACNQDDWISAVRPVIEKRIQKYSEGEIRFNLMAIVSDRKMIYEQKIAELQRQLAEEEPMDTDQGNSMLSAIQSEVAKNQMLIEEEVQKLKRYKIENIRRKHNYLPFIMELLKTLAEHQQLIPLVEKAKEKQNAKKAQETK
How it was run: as §1

USP10 = USP10 (UniProt Q14694)
Sequence of USP10 (Q14694 whole entry): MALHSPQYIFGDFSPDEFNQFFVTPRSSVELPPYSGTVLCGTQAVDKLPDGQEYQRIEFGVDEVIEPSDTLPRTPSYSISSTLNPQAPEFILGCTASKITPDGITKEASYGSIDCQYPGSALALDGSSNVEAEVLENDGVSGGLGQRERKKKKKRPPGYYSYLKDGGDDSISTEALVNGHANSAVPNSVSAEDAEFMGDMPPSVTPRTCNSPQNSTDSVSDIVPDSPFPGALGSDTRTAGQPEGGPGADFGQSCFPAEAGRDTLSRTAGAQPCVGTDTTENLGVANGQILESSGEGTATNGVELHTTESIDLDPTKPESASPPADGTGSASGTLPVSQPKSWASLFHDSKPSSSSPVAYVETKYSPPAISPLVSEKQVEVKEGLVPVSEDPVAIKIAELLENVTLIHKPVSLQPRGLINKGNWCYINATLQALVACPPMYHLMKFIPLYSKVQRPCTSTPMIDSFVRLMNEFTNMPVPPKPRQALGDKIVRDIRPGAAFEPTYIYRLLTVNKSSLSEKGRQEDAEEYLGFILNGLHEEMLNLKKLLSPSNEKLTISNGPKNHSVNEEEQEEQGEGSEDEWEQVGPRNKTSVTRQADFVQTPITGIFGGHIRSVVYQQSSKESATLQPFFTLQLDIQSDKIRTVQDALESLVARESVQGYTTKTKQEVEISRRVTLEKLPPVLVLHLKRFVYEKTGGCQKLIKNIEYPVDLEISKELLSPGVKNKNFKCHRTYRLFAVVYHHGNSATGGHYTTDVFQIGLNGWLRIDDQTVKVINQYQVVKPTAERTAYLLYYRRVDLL
How it was run: as §1

USP15 = molecular target: T6, USP15 (UniProt Q9Y4E8)
T6 sequence (whole entry): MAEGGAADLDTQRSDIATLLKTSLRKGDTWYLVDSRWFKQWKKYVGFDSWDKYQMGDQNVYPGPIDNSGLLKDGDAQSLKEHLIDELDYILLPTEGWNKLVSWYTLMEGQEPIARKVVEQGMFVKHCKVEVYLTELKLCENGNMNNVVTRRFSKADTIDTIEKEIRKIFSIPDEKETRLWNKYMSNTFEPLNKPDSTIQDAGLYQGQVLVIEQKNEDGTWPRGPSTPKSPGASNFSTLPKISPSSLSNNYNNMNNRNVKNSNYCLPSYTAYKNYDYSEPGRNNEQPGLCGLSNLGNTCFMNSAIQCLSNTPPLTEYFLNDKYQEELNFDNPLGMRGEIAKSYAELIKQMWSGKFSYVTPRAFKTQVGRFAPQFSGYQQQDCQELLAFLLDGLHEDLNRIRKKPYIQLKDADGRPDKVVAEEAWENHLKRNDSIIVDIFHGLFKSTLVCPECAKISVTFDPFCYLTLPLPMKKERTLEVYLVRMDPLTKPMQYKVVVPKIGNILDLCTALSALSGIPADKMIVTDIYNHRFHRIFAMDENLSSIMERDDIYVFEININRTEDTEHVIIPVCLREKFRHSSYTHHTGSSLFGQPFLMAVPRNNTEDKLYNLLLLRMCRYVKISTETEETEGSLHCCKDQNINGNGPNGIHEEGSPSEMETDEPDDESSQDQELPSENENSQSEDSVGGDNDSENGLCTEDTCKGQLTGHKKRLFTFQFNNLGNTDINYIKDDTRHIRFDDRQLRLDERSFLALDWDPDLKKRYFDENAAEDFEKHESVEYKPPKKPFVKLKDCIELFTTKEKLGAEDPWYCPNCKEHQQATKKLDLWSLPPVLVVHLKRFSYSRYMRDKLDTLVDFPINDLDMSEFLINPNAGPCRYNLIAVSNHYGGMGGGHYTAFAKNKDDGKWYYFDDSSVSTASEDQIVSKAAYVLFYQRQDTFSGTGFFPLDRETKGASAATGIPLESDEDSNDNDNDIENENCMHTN
How it was run: as §1

USP16 = USP16 (UniProt Q9Y5T5)
Sequence of USP16 (Q9Y5T5 whole entry, looked up): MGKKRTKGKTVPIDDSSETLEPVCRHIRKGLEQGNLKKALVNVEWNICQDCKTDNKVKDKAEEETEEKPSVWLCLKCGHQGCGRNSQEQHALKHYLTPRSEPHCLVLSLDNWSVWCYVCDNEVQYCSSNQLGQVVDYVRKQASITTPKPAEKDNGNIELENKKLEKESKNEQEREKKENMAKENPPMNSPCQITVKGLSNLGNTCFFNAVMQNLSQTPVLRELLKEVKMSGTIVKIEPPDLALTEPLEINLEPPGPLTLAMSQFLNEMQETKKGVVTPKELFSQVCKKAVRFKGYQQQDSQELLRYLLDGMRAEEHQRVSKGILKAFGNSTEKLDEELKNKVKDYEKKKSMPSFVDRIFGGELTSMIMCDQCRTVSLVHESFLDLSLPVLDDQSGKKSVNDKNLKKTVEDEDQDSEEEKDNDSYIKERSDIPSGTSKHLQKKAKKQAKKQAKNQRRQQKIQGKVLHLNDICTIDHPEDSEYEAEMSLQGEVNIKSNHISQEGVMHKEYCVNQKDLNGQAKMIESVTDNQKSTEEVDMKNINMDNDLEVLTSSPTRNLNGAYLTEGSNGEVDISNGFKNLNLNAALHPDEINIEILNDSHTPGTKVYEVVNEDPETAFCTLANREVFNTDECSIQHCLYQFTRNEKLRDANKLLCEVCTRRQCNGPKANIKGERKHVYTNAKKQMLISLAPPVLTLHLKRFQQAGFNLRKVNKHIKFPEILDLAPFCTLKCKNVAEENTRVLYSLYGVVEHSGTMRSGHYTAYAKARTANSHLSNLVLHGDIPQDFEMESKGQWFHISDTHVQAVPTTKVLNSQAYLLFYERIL
How it was run: as §1

Measured: log2 ratio of Biotin-Ahx-Ub-VS probe labelling

O=C(CCl)Nc1ccccc1C(F)(F)F
inactive: OTUD6B -0.447 | OTUD7B -0.668 | PRPF8 0.155 | PSMD7 -0.0779 | UCHL1 -0.977 | UCHL3 0.2 | UCHL5 -0.341 | USP10 -0.0659 | USP15 -0.122 | USP16 -0.0895
